The full data set covers some 8,800 targets. This sample favours those with a hit. About 0.5% of all pairs of compound and target were hits.
Tests used:
Assay in all cases: log2 fold change, soluble protein after heating vs DMSO (PISA); higher = thermal stabilisation; K562 lysate, 10 uM; active = over 0.2 and 3.5 SD of the protein, either way, in both replicates (recomputed)
[1] = compound: C1=CC=C(C=C1)[C@H](COC2=CC3=C(C=C2)NC(=O)N3)NC(=O)C4=CC=CN(C4=O)CC5=CC(=C(C=C5)F)F
Summary of the method: (§1)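 Values give the log-two fold change in thermal stability against solvent controls, from duplicates. Crude K562 extract at 1 mg/mL protein, made by dounce homogenisation in PBS pH 7.4 with 1 mM MgCl2, was treated with 10 μM compound for 30 min. After 3 min heating across 48°C-58°C, aliquots were pooled, adjusted to 0.5% NP-40 at 4°C and centrifuged at 21,000xg for 90 min. The supernatant was measured by TMTpro 16plex LC-MS/MS with channel sums equalised.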

[2] = compound: CC1=C(SC2=C1C(=N[C@H](C3=NN=C(N32)C)CC(=O)N)C4=CC=C(C=C4)Cl)C
Summary of the method: as §1

[3] = compound: CC1=C2C(=CC=C1)N=C(N(C2=O)C3=CC=CC=C3C)CN4C=NC5=C(N=CN=C54)N
Summary of the method: as §1

[4] = compound: Cc1sc2c(c1C)C(c1ccc(Cl)cc1)=N[C@@H](CC(=O)OC(C)(C)C)c1nnc(C)n1-2
Summary of the method: as §1

[5] = compound: c1ccc([C@@H]2C[C@H]2NC2CCNCC2)cc1
Summary of the method: as §1

Measured: log2 fold change

PYURF (UniProt Q96I23)
Chain of UniProt Q96I23 (Q96I23 whole entry, looked up): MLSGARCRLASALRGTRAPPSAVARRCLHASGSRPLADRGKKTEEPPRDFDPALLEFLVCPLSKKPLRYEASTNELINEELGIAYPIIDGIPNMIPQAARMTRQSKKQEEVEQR
inactive: [1] 0.03 | [2] 0.048 | [3] 0.126 | [4] 0.007 | [5] -0.091

PIP4K2A (UniProt P48426)
Chain of UniProt P48426 (P48426 whole entry, looked up): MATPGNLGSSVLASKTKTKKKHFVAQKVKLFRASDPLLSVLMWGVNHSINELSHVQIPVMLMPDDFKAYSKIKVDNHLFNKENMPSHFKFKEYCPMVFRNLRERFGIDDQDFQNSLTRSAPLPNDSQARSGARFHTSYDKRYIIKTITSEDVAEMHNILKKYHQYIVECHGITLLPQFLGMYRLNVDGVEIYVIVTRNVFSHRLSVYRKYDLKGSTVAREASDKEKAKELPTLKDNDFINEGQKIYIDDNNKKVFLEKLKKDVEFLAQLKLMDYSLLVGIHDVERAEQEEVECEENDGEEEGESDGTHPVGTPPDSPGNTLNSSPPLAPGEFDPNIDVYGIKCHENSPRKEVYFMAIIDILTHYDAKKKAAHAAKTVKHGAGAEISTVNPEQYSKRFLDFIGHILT
inactive: [1] -0.093 | [2] -0.053 | [3] -0.041 | [4] -0.05 | [5] -0.106

PFKP (UniProt Q01813)
Chain of UniProt Q01813 (Q01813 whole entry, looked up): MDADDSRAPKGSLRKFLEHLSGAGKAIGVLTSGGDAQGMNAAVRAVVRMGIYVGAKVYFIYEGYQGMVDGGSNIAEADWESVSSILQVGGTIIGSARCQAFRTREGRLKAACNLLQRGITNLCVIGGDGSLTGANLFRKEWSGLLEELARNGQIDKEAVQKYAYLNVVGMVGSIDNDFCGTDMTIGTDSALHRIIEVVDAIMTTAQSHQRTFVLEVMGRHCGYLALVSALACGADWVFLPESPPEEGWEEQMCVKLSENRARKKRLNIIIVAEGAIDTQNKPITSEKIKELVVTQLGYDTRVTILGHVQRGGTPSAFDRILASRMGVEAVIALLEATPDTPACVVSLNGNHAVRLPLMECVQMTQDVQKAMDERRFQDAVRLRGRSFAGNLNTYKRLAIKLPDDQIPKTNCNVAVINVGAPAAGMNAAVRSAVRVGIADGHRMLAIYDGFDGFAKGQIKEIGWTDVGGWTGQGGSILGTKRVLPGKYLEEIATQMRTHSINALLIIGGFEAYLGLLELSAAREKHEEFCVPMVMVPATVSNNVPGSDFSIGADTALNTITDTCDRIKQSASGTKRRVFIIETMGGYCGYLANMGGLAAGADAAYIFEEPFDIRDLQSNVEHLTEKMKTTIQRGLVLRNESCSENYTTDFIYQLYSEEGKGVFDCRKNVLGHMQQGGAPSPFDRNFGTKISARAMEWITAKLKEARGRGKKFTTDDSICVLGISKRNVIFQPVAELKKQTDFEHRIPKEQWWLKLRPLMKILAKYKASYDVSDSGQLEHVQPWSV
inactive: [1] -0.005 | [2] 0.02 | [3] 0.043 | [4] -0.031 | [5] 0.027

PRMT5 (UniProt O14744)
Chain of UniProt O14744 (O14744 whole entry, looked up): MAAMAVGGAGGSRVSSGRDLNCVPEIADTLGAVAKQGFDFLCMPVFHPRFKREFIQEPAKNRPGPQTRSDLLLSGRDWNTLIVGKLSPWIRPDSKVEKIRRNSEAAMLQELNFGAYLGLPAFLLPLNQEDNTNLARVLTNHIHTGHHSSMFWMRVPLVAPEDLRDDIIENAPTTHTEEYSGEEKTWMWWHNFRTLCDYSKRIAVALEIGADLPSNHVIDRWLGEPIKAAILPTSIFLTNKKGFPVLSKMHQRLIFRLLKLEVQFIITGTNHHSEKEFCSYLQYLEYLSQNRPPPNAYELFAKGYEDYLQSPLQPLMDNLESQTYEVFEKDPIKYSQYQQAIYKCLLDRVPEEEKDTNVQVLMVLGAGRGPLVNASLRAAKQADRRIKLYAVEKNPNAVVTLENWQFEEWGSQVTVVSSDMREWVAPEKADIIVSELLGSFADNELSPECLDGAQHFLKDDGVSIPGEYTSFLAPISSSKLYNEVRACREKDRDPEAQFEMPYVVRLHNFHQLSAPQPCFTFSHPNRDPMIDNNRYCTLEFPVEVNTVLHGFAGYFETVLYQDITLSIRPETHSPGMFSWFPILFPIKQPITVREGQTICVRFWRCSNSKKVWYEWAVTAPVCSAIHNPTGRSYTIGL
inactive: [1] -0.01 | [2] 0.031 | [3] 0.006 | [4] -0.013 | [5] 0.002

PLK1 (UniProt P53350)
Chain of UniProt P53350 (P53350 whole entry, looked up): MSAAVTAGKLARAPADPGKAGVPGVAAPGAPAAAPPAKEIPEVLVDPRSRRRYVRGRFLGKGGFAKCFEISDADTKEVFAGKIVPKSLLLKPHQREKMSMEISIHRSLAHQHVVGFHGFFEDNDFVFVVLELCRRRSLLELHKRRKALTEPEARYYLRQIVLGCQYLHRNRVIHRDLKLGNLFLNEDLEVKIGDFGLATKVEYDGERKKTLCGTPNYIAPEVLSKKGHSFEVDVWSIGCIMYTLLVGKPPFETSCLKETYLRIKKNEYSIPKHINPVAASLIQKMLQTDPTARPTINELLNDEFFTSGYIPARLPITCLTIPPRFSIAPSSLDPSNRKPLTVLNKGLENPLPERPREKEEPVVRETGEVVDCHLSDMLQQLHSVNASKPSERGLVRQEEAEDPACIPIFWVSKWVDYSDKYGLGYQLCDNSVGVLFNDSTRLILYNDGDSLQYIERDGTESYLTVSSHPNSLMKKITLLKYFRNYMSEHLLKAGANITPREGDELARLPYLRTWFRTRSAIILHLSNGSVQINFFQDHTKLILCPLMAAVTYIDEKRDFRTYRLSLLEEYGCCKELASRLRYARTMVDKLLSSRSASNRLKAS
inactive: [1] 0.033 | [2] 0.042 | [3] 0.052 | [4] -0.026 | [5] 0.084

PRKDC (UniProt P78527)
inactive: [1] -0.073 | [2] -0.123 | [3] -0.064 | [4] 0.028 | [5] -0.048

PHGDH (UniProt O43175)
Chain of UniProt O43175 (O43175 whole entry, looked up): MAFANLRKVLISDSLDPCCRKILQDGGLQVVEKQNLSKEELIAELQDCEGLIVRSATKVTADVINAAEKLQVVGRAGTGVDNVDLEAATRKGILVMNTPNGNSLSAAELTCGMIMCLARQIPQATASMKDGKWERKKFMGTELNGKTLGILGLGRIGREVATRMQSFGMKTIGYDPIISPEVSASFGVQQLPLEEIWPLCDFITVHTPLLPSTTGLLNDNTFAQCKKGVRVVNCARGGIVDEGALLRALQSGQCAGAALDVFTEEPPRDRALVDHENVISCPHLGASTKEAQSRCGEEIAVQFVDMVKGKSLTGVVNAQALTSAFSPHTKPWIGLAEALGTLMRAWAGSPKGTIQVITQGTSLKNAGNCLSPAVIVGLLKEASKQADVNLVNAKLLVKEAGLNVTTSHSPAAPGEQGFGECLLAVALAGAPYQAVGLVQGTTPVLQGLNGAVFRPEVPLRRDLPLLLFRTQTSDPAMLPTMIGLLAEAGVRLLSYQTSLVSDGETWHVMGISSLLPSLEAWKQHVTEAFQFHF
inactive: [1] -0.014 | [2] 0.017 | [3] 0.047 | [4] 0.046 | [5] 0.052

PGRMC1 (UniProt O00264)
Chain of UniProt O00264 (O00264 whole entry, looked up): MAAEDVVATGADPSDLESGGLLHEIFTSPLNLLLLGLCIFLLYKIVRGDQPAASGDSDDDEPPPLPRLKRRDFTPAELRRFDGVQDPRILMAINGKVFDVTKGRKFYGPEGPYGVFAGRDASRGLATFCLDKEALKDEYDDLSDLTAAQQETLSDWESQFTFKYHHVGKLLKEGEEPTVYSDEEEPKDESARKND
inactive: [1] 0.073 | [2] -0.038 | [3] 0.008 | [4] -0.031 | [5] -0.039

PCBP2 isoform 3 (UniProt Q15366)
Chain of UniProt Q15366 (Q15366 whole entry, looked up): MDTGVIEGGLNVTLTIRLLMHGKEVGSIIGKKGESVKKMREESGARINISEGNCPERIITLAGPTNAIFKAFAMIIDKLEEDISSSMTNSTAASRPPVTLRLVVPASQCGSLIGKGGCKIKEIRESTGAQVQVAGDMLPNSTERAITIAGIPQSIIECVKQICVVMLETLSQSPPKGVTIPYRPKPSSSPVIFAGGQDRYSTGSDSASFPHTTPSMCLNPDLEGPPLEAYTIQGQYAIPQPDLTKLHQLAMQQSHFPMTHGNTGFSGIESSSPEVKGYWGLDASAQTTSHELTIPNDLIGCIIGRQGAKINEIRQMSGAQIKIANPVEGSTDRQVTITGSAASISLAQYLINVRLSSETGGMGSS
inactive: [1] -0.011 | [2] 0.017 | [3] -0.041 | [4] 0.061 | [5] 0.05

From the supplement of paper PMC10849652
